# The panel holds about 83,000 compounds, 20% with a hit somewhere; the sample as a whole holds those more often.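 Method: cells in 96-well plates; compound added at one concentration; 48 h incubation; percent growth measured; values under 10 scored active.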 The source made the active and inactive calls.
# Test system: KM12 colon
# Experiment: NCI-60 one-dose screen, 48 h (100 = growth as untreated, 0 = no growth, -100 = all killed)
# Details: 10 µM unless noted
# Method: Growth inhibition of the KM12 human tumor cell line is measured as a screen for anti-cancer activity. Cells are grown in 96 well plates and exposed to the test compound for 48 hours. Compounds are tested at a single concentration, which is 10^-5 M for most compounds. The reported endpoint is percent growth (GI% or GIPRCNT), where numbers from 0 - 100% represent growth inhibition, and numbers from -100% - 0 represent cell death. For example, a value of 40 represents 60% growth inhibition. A value of 0 means no net growth occurred over the course of the experiment. A value of -40 indicates 40% of cells at the beginning of the experiment died by the end of the experiment. A value of -100 means all cells are dead at the end of the experiment.
# NCI-60 Human Tumor Cell Lines Screen was performed using the standard one-dose NCI protocol, which is described in more detail at https://dtp.cancer.gov/discovery_development/nci-60/default.htm.
# Compounds with GIPRCNT values below 10 were considered active. Activity score was based on GIPRCNT using the following formula: […]
# Score is 0 for GIPRCNT values of 100 or above, 50 for GIPRCNT values of 0, and 100 for GIPRCNT values of -100.
row,Compound,growth
1,CSc1cccc([N+](=O)[O-])c1,113% (inactive)
2,CC(C)[N+](C)(C)CC(O)COc1cccc2ccccc12 (stereo not given),96.1% (inactive)
3,Cc1cc(-c2ccc(N=Nc3c(S(=O)(=O)O)cc4cc(S(=O)(=O)O)cc(N)c4c3O)c(C)c2)ccc1N=Nc1cc(S(=O)(=O)O)c2ccccc2c1O,102% (inactive)
4,O=c1cc(-c2ccccc2)oc2c(O)c(O)ccc12,65.3% (inactive)
5,O=C(N/N=C\c1cc(Cl)ccc1O)N/N=C/c1cc(Cl)ccc1O,44.4% (inactive)
6,CCn1cc(-c2[nH]c(=S)ncc2-c2ccc(Cl)cc2)c(-c2ccc(Br)cc2)n1,94% (inactive)
7,Cc1ccc(-c2cc(-c3ccc(C)cc3)nc(NCCNc3ccnc4cc(Cl)ccc34)n2)cc1,-73% (active)
8,c1ccc(-c2nc(N3CCCNCC3)c3nc(-c4ccccc4)oc3n2)cc1,-74.7% (active)
9,CC1(C)CC[C@]2(C(N)=O)CC[C@]3(C)C(=CC[C@@H]4[C@@]5(C)C/C(=C/c6ccncc6)C(=O)C(C)(C)[C@@H]5CC[C@]43C)[C@@H]2C1,-52.3% [100 µM] (active)
10,CC1(C)CC[C@]2(C(=O)OC(=O)[C@]34CCC(C)(C)C[C@@H]3C3=CC[C@@H]5[C@@]6(C)CCC(=O)C(C)(C)[C@@H]6CC[C@@]5(C)[C@]3(C)CC4)CC[C@]3(C)C(=CC[C@@H]4[C@@]5(C)CCC(=O)C(C)(C)[C@@H]5CC[C@]43C)[C@H]2C1,67.2% [100 µM] (inactive)
11,O=S(=O)(c1ccc(N/N=C\c2ccccc2Cl)cc1)c1ccc(N/N=C/c2ccccc2Cl)cc1,69.9% (inactive)
12,COc1ccc2[nH]c(C(=O)N3CCN(C(=O)OCc4ccc5c(Br)cc(Br)c(O)c5n4)CC3)cc2c1,-59.8% (active)
13,CCCOc1ccc(-c2nc(-c3ccc(N)cc3)cs2)cc1,115% (inactive)
14,CC1(C)CC[C@]2(C(N)=O)CC[C@]3(C)C(=CC[C@@H]4[C@@]5(C)C/C(=C/c6cccnc6)C(=O)C(C)(C)[C@@H]5CC[C@]43C)[C@@H]2C1,-37.2% [100 µM] (active)
15,Cc1cccc(C[C@H](NC(=O)Nc2ccc(C)cc2F)C(=O)N[C@@H]2C(=O)N3C[C@H](O)C[C@H]3C(=O)N3CCN(C)C[C@H]3C(=O)N[C@@H](C)C(=O)N3C[C@H](C)C[C@H]3C(=O)O[C@H]2C)c1,43.7% (inactive)
16,CCOC(=O)COc1c(C)cc(SSc2cc(C)c(OCC(=O)OCC)c(C)c2)cc1C,72.4% (inactive)
17,O=C(O)CC1CCCCC1c1ccccc1 (stereo not given),110% (inactive)
18,CC1=CC[C@@H]2C(C)(C)C(=O)CC[C@@]2(C)[C@@H]1COc1ccc2ccc(=O)oc2c1,63% (inactive)
19,CCOC(=O)c1c[nH]c2cc(OCC3CC3)c(OCC3CC3)cc2c1=O,95.7% (inactive)
20,CC(C)c1ccc(C(=O)Nc2sc3c(c2C#N)CCC(=O)C3)cc1,5.49% (active)

row,Compound,growth
1,C[C@@H]1C[C@H]2C(=O)O[C@@H](C)[C@H](NC(=O)[C@H](Cc3cc(F)cc(F)c3)NC(=O)Nc3ccc(Cl)cc3F)C(=O)N3C[C@H](O)C[C@H]3C(=O)N3CCN(C)C[C@H]3C(=O)N[C@@H](C)C(=O)N2C1,41.2% (inactive)
2,C[n+]1c2ccccc2nc2c(N)cc(N)cc21,63.8% (inactive)
3,CC(=O)Nc1ccc(C=Nc2ccc3ccccc3c2)cc1,108% (inactive)
4,Cn1cc(-c2nnc(-c3ccccc3)s2)c2cc(Br)cnc21,87.6% (inactive)
5,C=C(C)[C@@H]1CC[C@]2(C)[C@H](CC=C3[C@@H]4[C@@H](C)[C@H](C)CC[C@]4(C(N)=O)CC[C@]32C)[C@@]1(C)CCC#N,-46.4% [100 µM] (active)
6,Cc1ccc(S(=O)(=O)n2cc(C(=O)C(=O)N3CCCCC3)c3ccccc32)cc1,87.6% (inactive)
7,CCCCN(CCCC)CC(O)c1ccc(OCc2ccccc2)c2ccccc12 (stereo not given),74.2% (inactive)
8,COc1ccc2nc3c(cc2c1)C(=O)CC(c1ccccc1)C3 (stereo not given),10.8% (inactive)
9,COc1cc(NCc2ccccc2O)c2ncccc2c1,103% (inactive)
10,CC(C)C1=NOC(=O)C1=Cc1cn(-c2ccccc2)nc1-c1ccccc1,79.5% (inactive)
11,Cn1cc(-c2noc(C(=O)c3cn(C)c4ncccc34)n2)c2ccccc21,52% (inactive)
12,CCOc1cc(NC(=O)c2ccccc2)c(OCC)cc1N,105% (inactive)
13,O=C(NCCCCCCCNC(=O)OCc1ccc2c(Cl)cc(Cl)c(O)c2n1)OCc1ccc2c(Cl)cc(Cl)c(O)c2n1,-82.4% (active)
14,CCN1CCN(CC(=O)Nc2nc3ccc(NCc4ccc(Cl)cc4)cc3s2)CC1,59.9% (inactive)
15,CC(C)=CC/C=C(/C)[C@H]1CC[C@]2(C)[C@@H]1CC[C@@H]1[C@@]3(C)CCCNC(C)(C)[C@@H]3CC[C@]12C,-57.4% [100 µM] (active)
16,O=C1/C(=C\c2cccn2Cc2ccccc2)c2ccccc2N1c1c(Cl)cccc1Cl,4.07% (active)
17,COc1ccc(CC(C#N)c2ccc(Cl)cc2)cc1 (stereo not given),32.6% (inactive)
18,c1coc2occoc=2o1,106% (inactive)
19,CCN(CC)c1ccc(/C=C/C=C2\NC(=O)NC2=O)cc1,32.4% (inactive)
20,CCOC(=O)CC(c1ccccc1)C(C#N)c1ccccc1 (stereo not given),92.3% (inactive)
